Measurements: PubChem BioAssay (Tox21)
Records with an inconclusive call do not appear. Where a call stands in place of a potency, no number is given. Some compounds were tested as several samples or in several runs, with calls that do not always agree. The source made the active and inactive calls. The call rests on the fitted dose curve; in most records, active means well fitted cell-killing curve with a large enough effect in the repeat runs; inconclusive means weak or mixed curves, or effect the other way; inactive means flat fitted curve, though single readings scatter.

assay: qHTS assay to identify small molecule that activate the aryl hydrocarbon receptor (AhR) signaling pathway - cell viability counter screen (AID 743086); conditions: HepG2-AhR-luc viability, CellTiter-Fluor, 24 h; series mostly up to 70.3 µM; further: nearly all actives have a fitted effect of over 45% in size;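 on viability change, negative = cytotoxic: HepG2 liver cells carrying the AhR DRE luciferase reporter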
Excerpt: U.S. Tox21 Program National Center for Advancing Translational Sciences [NCATS] NIH Chemical Genomics Center [NCGC] U.S. Environmental Protection Agency [EPA] National Institutes of Environmental Health Sciences [NIEHS] National Toxicology Program [NTP] U.S. Food and Drug Administration [FDA] Tox21 Assay overview: The Aryl hydrocarbon Receptor (AhR), a member of the family of basic helix-loop-helix transcription factors, is crucial to adaptive responses to environmental changes. AhR mediates cellular responses to environmental pollutants such as aromatic hydrocarbons through induction of phase I and II enzymes but also interacts with other nuclear receptor signaling pathways A cell based HepG2-AhR-luc assay (HG2L7.5c1 cell line, developed by Dr. Michael S. Denison, University of California at Davis) was used to assess the activation of AhR. HepG2 (human hepatocellular carcinoma) cells were stably transfected with an Ah receptor-responsive firefly luciferase reporter gene plasmid containing 20 dioxin responsive elements and luciferase reporter gene. Increased luciferase activity can be used to identify the compounds that induce AhR activation. The cytotoxicity of the compounds screened against the HepG2-AhR-luc cell line was tested in parallel by measuring the cell viability using CellTiter-Fluor assay in the same wells.
Tox21 Assay Protocol Summary: 4000 cells in 5 uL/well were dispensed into white wall/solid bottom 1536-well plates using a Multidrop Combi (Thermo Fisher Scientific Inc., Waltham, MA) dispenser. After the assay plates were incubated at 37C for 5 h, 23 nL of compound or DMSO vehicle was transferred to the assay plates by a pintool station (Kalypsys, San Diego, CA). The plates were incubated at 37C for 24 hr. For cell viability measurement, 1 ul/well of CellTiter-Fluor reagent (Promega, Madison, WI) was added into the assay plates using a Flying Reagent Dispenser (FRD) (Aurora Discovery, CA),and then the assay plates were incubated at 37C for 30 min. The fluorescence intensity in the plates was measured using a ViewLux plate reader (PerkinElmer, Shelton, CT), followed by the addition of 4 uL of ONE-Glo Luciferase Assay reagent (Promega) using an FRD (Aurora Discovery). After the assay plates were incubated at room temperature for 30 min, luminescence intensity was measured using a ViewLux plate reader (Perkin Elmer).
Potency means the concentration at half of the fitted maximal effect.

Structure (SMILES)	Potency	viability change, negative = cytotoxic
C[C@]12C=CC(=O)C=C1CC[C@@H]1[C@@H]2CC[C@@]2(C)[C@H]1CC[C@]2(C)O	inactive	
COc1cccc([C@@]2(O)CCCC[C@@H]2CN(C)C)c1	inactive	
CC(O)CCl (stereo not given)	inactive	
BrCC1CO1 (stereo not given)	inactive	
O=c1[nH]c2ccccc2o1	inactive	
CC(=NC#N)N(C)Cc1ccc(Cl)nc1	inactive	
O=C(Cl)C(Cl)Cl	inactive	
C=C(Cl)CCl	inactive	
ClC1=C(Cl)C2(Cl)C(CBr)CC1(Cl)C2(Cl)Cl (stereo not given)	inactive	
CCC(=O)c1ccc(Cl)cc1	inactive	
CCCC(C)(COC(N)=O)COC(N)=O	inactive	
CS(=O)(=O)c1ccc(C(=O)C2C(=O)CCCC2=O)c(Cl)c1COCC(F)(F)F	inactive	
Brc1c(Br)c(Br)c(Br)c(Br)c1Br		2.59% [at 8.47 µM] (inactive)
NNC(N)=O	inactive	
C/C=C/CC#N	inactive	
CCOC(=O)Nc1cccc(OC(=O)Nc2ccccc2)c1	inactive	
CC[C@@H](CO)NC(=O)[C@@H]1C=C2c3cccc4[nH]cc(c34)C[C@H]2N(C)C1	inactive	
N[C@@H]1C[C@H]1c1ccccc1	inactive	
O=CCCl	inactive	
O=C(O)c1c(Cl)ccc2cc(Cl)cnc12	inactive	

Structure (SMILES)	Potency	viability change, negative = cytotoxic
N#CC(Br)(Br)C(N)=O	inactive	
O=C(O)C(Br)(Br)Br	inactive	
C[C@H]1CCCC(=O)CCC/C=C/c2cc(O)cc(O)c2C(=O)O1	37.1 µM (active) and inactive	
COc1cccc(C=O)c1	inactive	
CCCCCCCC(=O)Cl	inactive	
C=C1CC[C@@]2(O)[C@H]3Cc4ccc(O)c5c4[C@@]2(CCN3CC2CC2)[C@H]1O5	inactive	
ClC(Cl)(Cl)Cl	inactive	
CCOC(=O)CC(SP(=S)(OC)OC)C(=O)OCC (stereo not given)	inactive	
CCCCCCC(=O)CCCCCC/C=C/C[C@@H](O)[C@H](O)[C@@](N)(CO)C(=O)O	inactive	
CCC(=O)OC1(c2ccccc2)CCN(C)CC1	inactive	
COC(=O)c1ccccc1CS(=O)(=O)NC(=O)Nc1nc(OC)cc(OC)n1	inactive	
O=C(CCl)NCO	inactive	
CCOC(=O)COc1ccc(Cl)cc1Cl	inactive	
CCOC(=O)C(Cl)Cc1cc(-n2nc(C)n(C(F)F)c2=O)c(F)cc1Cl (stereo not given)	inactive	
NC1(c2ccccc2)CCCCC1	inactive	
O=C(NC(O)C(Cl)(Cl)Cl)NC(O)C(Cl)(Cl)Cl (stereo not given)	inactive	
C[C@H](N)C(=O)c1ccccc1	inactive	
O=C/C=C/c1ccco1	inactive	
CC(=O)CN(CC(C)=O)N=O	inactive	
C=CC=O	inactive	
